Screening results as filed in PubChem BioAssay.
Shown are actives, neighbours in structure and some others; about 1.7% of the full set was active somewhere.
PLK1 inh: blocks human PLK1 kinase activity; P53350; recombinant PLK1 kinase, TR-FRET peptide phosphorylation; inhibition, % at 10 µM; 0.53% of 97,000 active; AID 619;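 active = inhibition of 50% or more in the single-concentration screen; inactive = inhibition below 50%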
PLK1 PBD inh: blocks phosphopeptide binding to human Plk1 polo box domain. inhibition, %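 (tested at about 20 µM)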. Plk1 PBD phosphopeptide binding, fluorescence polarization. 0.13% of 97,000 active. AID 693; in the data active = inhibition above about 34%, passing the limit was not always enough
PTPN22 act: LYP (human) phosphatase activation; Q9Y2R2; recombinant LYP, DiFMUP fluorescence; 0 = plate median, 100 = signal doubled; activation, % at 2 µM; 0.11% of 96,000 active;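 active = activation at 2 µM above a set limit, the mean plus 5 SD, cut at about 37% in these data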
EphB4 antag: EphB4-ephrin-B2 interaction antagonism. inhibition, % at 7 µM. 0.15% of 97,000 active. EphB4 LBD / TNYL-RAW-Alexa532 peptide, fluorescence polarization;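 active = inhibition above the screen-wide mean inhibition plus 3 SD, cut at about 15% in these data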
Target sequence (P54760 whole entry, looked up, the tested form may be a part): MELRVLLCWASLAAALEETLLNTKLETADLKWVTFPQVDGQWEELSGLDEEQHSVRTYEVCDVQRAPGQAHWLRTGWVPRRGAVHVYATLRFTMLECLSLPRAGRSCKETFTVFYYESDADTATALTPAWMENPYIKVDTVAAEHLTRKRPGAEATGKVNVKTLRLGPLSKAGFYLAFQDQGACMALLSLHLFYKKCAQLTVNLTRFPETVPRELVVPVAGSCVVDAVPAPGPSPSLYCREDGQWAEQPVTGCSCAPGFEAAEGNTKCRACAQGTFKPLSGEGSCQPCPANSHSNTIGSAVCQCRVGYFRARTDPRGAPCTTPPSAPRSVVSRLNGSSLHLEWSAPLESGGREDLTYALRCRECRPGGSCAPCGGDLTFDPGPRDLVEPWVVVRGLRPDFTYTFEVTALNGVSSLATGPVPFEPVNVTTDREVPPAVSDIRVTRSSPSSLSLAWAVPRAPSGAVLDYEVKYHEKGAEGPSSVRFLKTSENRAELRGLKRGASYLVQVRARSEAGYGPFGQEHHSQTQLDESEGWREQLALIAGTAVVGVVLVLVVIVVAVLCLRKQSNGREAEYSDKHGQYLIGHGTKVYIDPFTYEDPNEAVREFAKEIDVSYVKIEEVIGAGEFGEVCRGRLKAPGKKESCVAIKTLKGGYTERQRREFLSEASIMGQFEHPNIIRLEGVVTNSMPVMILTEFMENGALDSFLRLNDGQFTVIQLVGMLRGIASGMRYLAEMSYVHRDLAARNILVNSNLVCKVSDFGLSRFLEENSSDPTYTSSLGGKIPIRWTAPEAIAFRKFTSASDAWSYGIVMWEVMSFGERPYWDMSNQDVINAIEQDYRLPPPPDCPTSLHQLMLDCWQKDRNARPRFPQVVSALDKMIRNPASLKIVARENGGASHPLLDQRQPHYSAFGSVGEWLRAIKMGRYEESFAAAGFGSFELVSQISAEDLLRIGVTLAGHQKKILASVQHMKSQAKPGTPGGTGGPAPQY
PTPN22 inh 2: LYP (human) phosphatase inhibition. Q9Y2R2. recombinant LYP catalytic domain, DiFMUP fluorescence. inhibition, % at 2 µM. 0.21% of 96,000 active;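 active = inhibition at 2 µM at or above a set limit, the screen mean plus 3 SD, cut at about 24% in these data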
FAK blocker: inhibitors of human focal adhesion kinase. Q05397. 0.84% of 97,000 active. inhibition, %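 (tested at 7 µM)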. biochemical FAK kinase activity assay
FAK inh confirm: FAK (human) inhibition confirmed; inhibition, % at 7 µM; shares compounds with FAK blocker; FAK kinase biochemical inhibition assay; 28% of 750 active
Hits are given with their value; i = inactive; nt = not tested or not shown. Rule as the data show it, unless noted: active = inhibition above about 19%; inactive = the rest.

SMILES	PLK1 inh	PLK1 PBD inh	PTPN22 act	EphB4 antag	PTPN22 inh 2	FAK blocker	FAK inh confirm
CCCCCCCC(=O)Nc1ccc(C(=O)N/N=C/c2cccc([N+](=O)[O-])c2)cc1	i	i	i	i	i	34	i
Cc1cc(NCCCN)nc(-c2ccccc2O)n1	i	i	i	i	i	21	i
Cc1ccccc1-n1c(SCc2ccccn2)nc2n[nH]c(C)c2c1=N	i	i	i	i	i	30	i
CCn1c(SCC(=O)Nc2ccc3c(c2)c2ccccc2n3CC)nnc1-c1ccco1	i	i	i	i	i	29.7	i
Cc1occc1C(=O)Nc1cccc(C(F)(F)F)c1	i	i	i	i	i	i	nt
COc1ccc(OC)c(C2C(C(C)=O)=C(O)C(=O)N2Cc2cccnc2)c1 (centres undefined)	i	i	i	i	i	i	nt
O=c1nc2s/c(=C\c3ccco3)c(=O)n2nc1Cc1ccc(F)cc1	i	i	i	i	i	24.4	i
Cc1n[nH]c(C)c1-c1nc2ccccc2[nH]1	i	i	i	i	i	24.2	i
CCN(CC(=O)Nc1ccc2c(c1)OCCO2)c1nc(-c2cccnc2)nc2ccccc12	i	i	i	i	i	i	nt
CCN(CCO)c1ncnc2c1sc1nc(C(C)C)c3c(c12)CC(C)(C)OC3	i	i	i	i	i	i	nt
CCC(c1nnc(SCC(=O)NCCc2ccc(Cl)cc2Cl)o1)N(C)C (centres undefined)	i	i	i	i	i	i	nt
COc1ccc(CCN2C(=O)c3ccncc3C2=O)cc1OC	i	i	i	i	i	i	nt
COc1ccc(Cl)cc1NC(=S)NCc1ccco1	i	i	i	i	i	i	nt
CSc1nc(NCC(C)C)c2c3c(sc2n1)CN(C)CC3	i	i	i	i	i	i	nt
COc1ccc(-n2c(NC(=O)c3ccco3)c(C#N)c3nc4ccccc4nc32)cc1	i	i	i	i	i	21	i
COc1ccc(OC)c(N2C(=O)[C@@H]3C(c4ccccc4Cl)=NO[C@@H]3C2=O)c1	i	i	i	i	i	19	i
O=C(c1ccc(NS(=O)(=O)c2cccs2)cc1)N1CCCCC1	i	i	i	i	i	25	i
COc1ccc(C(=O)NCCc2c[nH]c3ccccc23)cc1S(=O)(=O)N1CCOCC1	i	i	i	i	i	i	nt
CCCc1nc2sc3ccccc3c(=O)c2c(=O)n1Cc1ccco1	i	i	i	i	i	22.1	i
O=C(NCCSCc1ccccc1)c1ccc(C2SCC(=O)N2Cc2ccccc2)cc1 (centres undefined)	i	i	i	i	i	i	nt
COc1ccc(C2=C(Nc3ccc(F)cc3)c3ccccc3C2=O)cc1	i	i	i	i	i	i	nt
Cc1sc(NC(=O)c2sc3nc4c(C)cccc4cc3c2N)c(C#N)c1C	i	i	i	i	55.6	28.7	i
COC(=O)c1sc(S(=O)(=O)Nc2ccc3cn[nH]c3c2)c(C(=O)OC)c1C	i	i	i	i	i	i	nt
Cc1nn2c([nH]c(=O)c3ccccc32)c1C=O	i	i	i	i	i	i	nt
O=C(Oc1ccc(-c2cnc3ccccc3n2)cc1)c1ccc(Br)o1	i	i	i	i	i	47	24
SMILES	PLK1 inh	PLK1 PBD inh	PTPN22 act	EphB4 antag	PTPN22 inh 2	FAK blocker	FAK inh confirm
COc1ccc(O)c(/C=N/NC(=O)c2ccc(OCc3cccc(Br)c3)cc2)c1	i	i	i	i	i	19	i
CC(C(=O)O)N1C(=O)/C(=C/C=C/c2ccco2)SC1=S (centres undefined)	i	i	i	i	25	100	23
CC1CCCN(Cc2c(O)ccc3c(=O)c(-c4nc5ccccc5s4)c(N)oc23)C1 (centres undefined)	i	i	i	i	i	34.2	i
COc1ccc(COc2ccsc2C(=O)Nc2ccc(Cl)c(Cl)c2)cc1	i	i	i	i	i	25.5	i
O=C(O)C(NC(=O)c1ccccc1)=C(Cl)Cl	i	i	i	i	i	i	nt
CC(=O)c1cccc(NC(=O)C2CCN(S(=O)(=O)c3ccccc3)CC2)c1	i	i	i	i	i	i	nt
c1ccc2c(c1)ncn2-c1ccc(-c2ccnc(-c3ccncc3)n2)cc1	i	i	i	i	i	29.3	i
CCSc1ncnc2c1sc1nc(-c3ccco3)c3c(c12)CC(C)(C)OC3	i	i	i	i	i	i	nt
CCOCCOC(=O)C1=C(C)NC2=C(C(=O)CC(c3cccs3)C2)C1c1ccsc1 (centres undefined)	i	i	i	i	i	22	21
N#Cc1nc(-c2ccccc2)oc1NCc1ccco1	i	i	i	i	i	21	i
Cc1ccc2c(c1)SC1=NC(c3ccccc3)(C(F)(F)F)NC(=O)N12 (centres undefined)	i	i	i	i	i	i	nt
